Screening data: PubChem BioAssay, National Center for Advancing Translational Sciences (NCATS)
TRb SRC2 PPI – disrupts binding of human TR beta to SRC2; 0.065% of 280,000 active; P10828; TRbeta-SRC2 peptide binding, fluorescence polarization; receptor liganded with 1 µM T3; Potency, µM (titrated, usually from 106 µM), for inactives: top-dose activity change, negative = inhibition, most hits filed as inhibitors; AID 1469;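 further: plate controls were bound peptide for no effect and peptide without receptor for full effect; nearly all actives have a fitted effect of over 50% in size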
Target sequence (P10828 whole entry, looked up): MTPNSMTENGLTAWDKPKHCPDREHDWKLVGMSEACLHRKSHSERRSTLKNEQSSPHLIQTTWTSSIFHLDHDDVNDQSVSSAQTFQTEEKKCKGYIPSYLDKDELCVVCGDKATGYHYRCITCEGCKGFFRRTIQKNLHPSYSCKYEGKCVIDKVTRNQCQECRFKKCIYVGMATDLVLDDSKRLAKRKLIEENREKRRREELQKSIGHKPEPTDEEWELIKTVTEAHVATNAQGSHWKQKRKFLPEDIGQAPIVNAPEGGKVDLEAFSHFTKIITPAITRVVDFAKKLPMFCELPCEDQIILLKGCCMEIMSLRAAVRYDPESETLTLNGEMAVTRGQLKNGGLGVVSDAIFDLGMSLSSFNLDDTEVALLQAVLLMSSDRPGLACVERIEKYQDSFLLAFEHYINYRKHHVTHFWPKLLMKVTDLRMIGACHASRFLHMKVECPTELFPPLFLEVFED
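Quantitative HTS by FP: 0.6 uM TRb LBD, 20 nM labeled SRC2 20-mer, 1 uM T3, 5% DMSO; 5 hr ambient incubation; % activity per concentration and potencies from concentration series.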
Tau fibril ThT – inhibitors of human tau fibril formation, thioflavin T binding; P10636; recombinant tau K18 P301L, heparin-induced fibrillization, ThT fluorescence; Potency, µM (doses to about 57.4 µM), for inactives: at the top dose activity, negative = inhibition, usual class: inhibitors; 2.1% of 270,000 active; AID 1460; further: nearly all actives have a fitted effect of over 55% in size
Target sequence (P10636 561-689 P618L limits assumed): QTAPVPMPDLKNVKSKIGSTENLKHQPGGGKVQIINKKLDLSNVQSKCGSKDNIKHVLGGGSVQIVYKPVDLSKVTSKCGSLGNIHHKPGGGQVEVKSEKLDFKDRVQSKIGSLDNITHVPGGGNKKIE
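Heparin-induced (20 uM) aggregation of recombinant human K18 P301L tau, 15 uM unlabeled with 0.24 uM labeled, pH 7 acetate buffer, 6 hr at 37 C with compound. Fibrils quantified by 30 uM ThT fluorescence after 1 hr ambient incubation.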
JMJD2E inh – blocks human JMJD2E demethylase activity; JMJD2E catalytic domain, FDH-coupled NADH fluorescence (FDH is formaldehyde dehydrogenase); Potency, µM (titrated, usually from 57.1 µM), for the others: at the top dose activity change, negative = inhibition, actives largely listed as inhibitors; 1.6% of 230,000 active; active means well fitted inhibition curve with a large enough effect, not every such curve was filed as active; inconclusive means small, poorly fitted or top-dose-only effect, or another doubt; inactive means no such curve, though single readings can be large or run the other way;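 further: 0% = wells with enzyme and -100% = buffer wells without enzyme; nearly all actives have a fitted effect of over 50% in size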
Tau fluor cs – counter-screen for tau fibril formation inhibitors | tau K18 P301L (four-repeat tau fragment) Alexa594 fluorescence, heparin fibrillization | Potency, µM (doses to about 57.7 µM), for inactives: top-dose activity change, negative = decrease | 0.93% of 280,000 active; further: nearly all actives have a fitted effect of over 55% in size
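Human K18 P301L tau (15 uM unlabeled plus 0.24 uM Alexa 594-labeled, final) in 100 mM sodium acetate pH 7 was mixed with compound and 20 uM heparin and incubated 6 hr at 37 C.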
Tau FP inhib – blocks human tau fibril formation measured by polarization; P10636; K18 P301L tau heparin fibrillization, Alexa594 FP, 6 h; Potency, µM (doses to about 57.7 µM), inactives show top-dose activity, negative = inhibition, hits mostly inhibitors; 0.39% of 280,000 active; further: nearly all actives have a fitted effect of over 55% in size
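Human K18 P301L fragment (15 uM unlabeled plus 0.24 uM Alexa 594-labeled) in 100 mM sodium acetate pH 7 with compound, aggregation induced by 20 uM heparin for 6 hr at 37 C. ThT (30 uM) added for 1 hr, then Alexa 594 FP read.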
TR SRC2 fluor cs – counter-screen for TRb-SRC2 inhibitors: fluorescence interference. TRb/SRC2 Texas Red total fluorescence interference. Potency, µM (titrated, usually from 106 µM), for inactives: top-dose fluorescence change, negative = quenching. 0.29% of 280,000 active. AID 1479; active means well fitted curve in either direction with a large enough effect; inconclusive means small, poorly fitted or top-dose-only effect
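Human TRβ ligand-binding domain (0.6 uM) and Texas Red SRC2 peptide (20 nM) in Tris buffer with 1 uM T3 and 5% DMSO were incubated with pinned compound for 5 hr at ambient temperature. Total fluorescence was computed as S + 2P (555/632 nm).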
* hit, by the source's call; [ ] = dose if it differs, or a comment. Rows were chosen to be rich in hits. Some 3.5% of all compounds tested hit in one or more screens of this group. Unless noted, the call rests on the fitted dose curve; in most records, active means well fitted curve in the direction sought with a large enough effect; inconclusive means small, poorly fitted or top-dose-only effect, or another doubt; inactive means no such curve, though single readings can be large; an effect the other way counts as inactive or inconclusive. Unless noted, on the % scale 0 is the no-effect control and ±100 the full control effect; potency means the concentration at half of the fitted maximal effect.

Screening Oc1ccccc1-c1cc(-c2ccccc2Cl)[nH]n1 returned TRb SRC2 PPI -2%, Tau fibril ThT -5%, JMJD2E inh 6%, Tau fluor cs 14µM*[quencher], Tau FP inhib inconclusive and TR SRC2 fluor cs 1%.
`COc1ccccc1[C@H]1C(c2ccccc2)=NN(c2ccccc2)[C@@H]1CO` gave TRb SRC2 PPI 0%, Tau fibril ThT inconclusive, Tau fluor cs 32µM*[quencher], Tau FP inhib 15%[81.3 µM] and TR SRC2 fluor cs -3%.
For COc1ccc(S(=O)(=O)Nc2cccc(-c3ccc(N4CCCCC4)nn3)c2)cc1F the results were TRb SRC2 PPI 0%, Tau fibril ThT -3%, Tau fluor cs inconclusive, Tau FP inhib inconclusive and TR SRC2 fluor cs -1%.
`O=C(CSc1ccc(-c2ccco2)nn1)c1cccc([N+](=O)[O-])c1` gave TRb SRC2 PPI 9%, Tau fibril ThT inconclusive, JMJD2E inh 9%, Tau fluor cs -21%, Tau FP inhib -8% and TR SRC2 fluor cs -2%.
`CCOC(=O)c1cccc(Nc2ccc3cc(S(=O)(=O)N4CCCCC4)ccc3n2)c1` gave TRb SRC2 PPI 2%, Tau fibril ThT inconclusive, Tau fluor cs 11µM*[quencher], Tau FP inhib inconclusive and TR SRC2 fluor cs -1%.
Screening Cc1cccc(NC(=O)c2c(NC(=O)c3ccccc3)sc3c2CCCC3)c1 returned TRb SRC2 PPI -3%, Tau fibril ThT 10µM*, Tau fluor cs inconclusive, Tau FP inhib inconclusive and TR SRC2 fluor cs -40%.
Screening CCc1ccc2c(c1)cc(CN(C(=S)Nc1ccccc1)C1CC1)c1nnnn12 returned TRb SRC2 PPI -2%, Tau fibril ThT -4%, JMJD2E inh -7%, Tau fluor cs -21%, Tau FP inhib 1% and TR SRC2 fluor cs -6%.
For CN(C)c1ccc(/C=C/c2ccc3ccccc3[n+]2C)cc1 the results were TRb SRC2 PPI inconclusive, Tau fibril ThT 0.56µM*, JMJD2E inh -21%, Tau fluor cs 0.5µM*[fluorescent], Tau FP inhib 11% and TR SRC2 fluor cs 23%.
For CCOC(=O)C1=C(N)Oc2cc(O)ccc2C1c1cccc([N+](=O)[O-])c1 (configuration not stated) the results were TRb SRC2 PPI -1%, Tau fibril ThT inconclusive, JMJD2E inh 4%, Tau fluor cs inconclusive, Tau FP inhib inconclusive and TR SRC2 fluor cs -7%.
Screening Cc1cccc(/C(N)=N/OC(=O)c2ccc(Br)o2)c1 returned TRb SRC2 PPI -4%, Tau fibril ThT inconclusive, JMJD2E inh -2%, Tau fluor cs -12%, Tau FP inhib -13% and TR SRC2 fluor cs 1%.
`COc1ccc(NS(=O)(=O)c2ccc3[nH]c4c(c3c2)CCCC4)cc1Cl` gave TRb SRC2 PPI 6%, Tau fibril ThT -13%, Tau fluor cs 8.9µM*[quencher], Tau FP inhib -13% and TR SRC2 fluor cs 9%.
Screening COc1ccc(/C=N/Nc2nnc(C)n2N)cc1OC returned TRb SRC2 PPI 0%, Tau fibril ThT 28µM*, JMJD2E inh 14µM*, Tau fluor cs -19%, Tau FP inhib inconclusive and TR SRC2 fluor cs -2%.
For Cc1c(NC(=S)N/N=C/c2ccc(N(C)C)cc2)c(=O)n(-c2ccccc2)n1C the results were TRb SRC2 PPI 2%, Tau fibril ThT -13%, JMJD2E inh inconclusive, Tau fluor cs 6%, Tau FP inhib -5% and TR SRC2 fluor cs -1%.
COc1ccc(-c2c(C)nn3c(C(F)(F)F)cc(-c4ccc(C)cc4)nc23)cc1 was read as TRb SRC2 PPI 0%, Tau fibril ThT -12%, Tau fluor cs -5%, Tau FP inhib 3% and TR SRC2 fluor cs 1%.
For Cc1ccc(/C=N/Nc2nncc(-c3ccccc3)n2)o1 the results were TRb SRC2 PPI 0%, Tau fibril ThT inconclusive, JMJD2E inh -5%, Tau fluor cs -14%, Tau FP inhib -3% and TR SRC2 fluor cs -7%.
CCN(CC)c1ccc(NC(=O)COc2ccc(C#N)cc2)cc1S(=O)(=O)Nc1ccc(OC)cc1 was read as TRb SRC2 PPI 0%, Tau fibril ThT 6%, JMJD2E inh 1%, Tau fluor cs inconclusive, Tau FP inhib inconclusive and TR SRC2 fluor cs -3%.
Screening COc1ccc(NC(=O)c2c(NCc3ccc(N(C)C)cc3)sc3c2CCC3)cc1 returned TRb SRC2 PPI 3%, Tau fibril ThT 16µM*, Tau fluor cs inconclusive, Tau FP inhib -13% and TR SRC2 fluor cs -1%.
Screening CC(=O)Nc1ccc(C2=NN(c3ccccc3)C(c3cccs3)C2)cc1 (configuration not stated) returned TRb SRC2 PPI 2%, Tau fibril ThT -11%, JMJD2E inh inconclusive, Tau fluor cs 8.9µM*[quencher], Tau FP inhib inconclusive and TR SRC2 fluor cs -2%.
For N#CC(C#N)=Cc1ccc(-c2ccc(S(=O)(=O)N=C(N)N)cc2)o1 the results were TRb SRC2 PPI -2%, Tau fibril ThT 20µM*, JMJD2E inh 0%, Tau fluor cs inconclusive, Tau FP inhib 8% and TR SRC2 fluor cs 6%.
`CC(NC(=O)Nc1cc(Cl)ccc1Cl)c1c(-n2cccc2)sc2c1CCCC2` (configuration not stated) gave TRb SRC2 PPI 1%, Tau fibril ThT 1%, Tau fluor cs 3%, Tau FP inhib 10% and TR SRC2 fluor cs -1%.
`O=C(Nc1ccc(F)c(Cl)c1)C1CCCN(S(=O)(=O)c2cccc3nsnc23)C1` (configuration not stated) gave TRb SRC2 PPI -6%, Tau fibril ThT -2%, Tau fluor cs inconclusive, Tau FP inhib inconclusive and TR SRC2 fluor cs -2%.
For S=C(Nc1ccccc1)Nc1ccc(OCc2ccc(Cl)cc2Cl)cc1 the results were TRb SRC2 PPI 6%, Tau fibril ThT inconclusive, JMJD2E inh -6%, Tau fluor cs 14µM*[quencher], Tau FP inhib -1% and TR SRC2 fluor cs -3%.
Screening COc1ccc(C(=O)N/N=C/c2cccc3cccnc23)cc1 returned TRb SRC2 PPI -1%, Tau fibril ThT -17%, JMJD2E inh inconclusive, Tau fluor cs -4%, Tau FP inhib 3% and TR SRC2 fluor cs 3%.
Cc1ccc(N=c2c([N+](=O)[O-])nn(-c3ccc4c(c3)OCCO4)n2O)cc1F was read as TRb SRC2 PPI -2%, Tau fibril ThT inconclusive, JMJD2E inh -5%, Tau fluor cs inconclusive, Tau FP inhib 8% and TR SRC2 fluor cs 0%.
For Cc1cc(=O)n(CCO)c(O)c1C#N the results were TRb SRC2 PPI -7%, Tau fibril ThT -17%, JMJD2E inh inconclusive, Tau fluor cs -6%, Tau FP inhib -10% and TR SRC2 fluor cs 4%.
